# From PubChem BioAssay (NCI)
# Compounds without any hit were thinned out: in the full panel of roughly 83,000, 20% have a hit.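 A percent growth of 40 corresponds to 60% growth inhibition; 0 means no net growth; -100 means all cells died. Active threshold: below 10.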 A number with no mark means an inactive call. Activity calls are given as the source filed them.
# Assays:
# Test in all cases: NCI-60 one-dose screen, 48 h (100 = growth as untreated, 0 = no growth, -100 = all killed)
# Conditions in all cases: 10 µM
# NCI-H226 lung = system: NCI-H226 lung
# NCI-H460 lung = system: NCI-H460 lung
# A549/ATCC NSCLC = system: A549/ATCC NSCLC
# 786-0 renal = system: 786-0 renal
# COLO 205 colon = system: COLO 205 colon
# HOP-62 NSCLC = system: HOP-62 NSCLC
# HOP-92 NSCLC = system: HOP-92 NSCLC
# NCI-H522 lung = system: NCI-H522 lung
# NCI-H322M lung = system: NCI-H322M lung
Compound,growth (NCI-H226 lung),growth (NCI-H460 lung),growth (A549/ATCC NSCLC),growth (786-0 renal),growth (COLO 205 colon),growth (HOP-62 NSCLC),growth (HOP-92 NSCLC),growth (NCI-H522 lung),growth (NCI-H322M lung)
CC(C)[N+]1(C)C2CC[C@@H]1CC(OC(=O)C(CO)c1ccccc1)C2 (some centres undefined),103%,108%,92.3%,103%,113%,–,–,–,–
CNS(=O)(=O)Oc1ccc(-c2sc3cc(OS(=O)(=O)NC)ccc3c2C(=O)c2ccc(OCCN3CCCCC3)cc2)cc1,84.4%,42.4%,62.4%,73.5%,77.9%,79.8%,64.2%,78.7%,–
O=C1c2ccccc2-c2c1c1cccnc1c(=O)n2C[C@H](O)CO,78.8%,14.6%,31.9%,55.2%,53.9%,–,–,44.4%,–
O=C(CCc1nnc2sc(-c3cc(O)c(O)c(O)c3)nn12)c1nc2ccccc2[nH]1,89.9%,105%,108%,107%,114%,105%,69.4%,98.3%,–
CCCCN1C(=O)CC(SC2CC(=O)N(CCCC)C2=O)C1=O (centres undefined),104%,108%,119%,112%,102%,106%,97.8%,–,–
CC[C@H]1OC(=O)[C@H](C)[C@@H](O[C@H]2C[C@@](C)(OC)[C@@H](O)[C@H](C)O2)[C@H](C)[C@@H](O[C@@H]2O[C@H](C)C[C@H](N(C)C)[C@H]2O)[C@](C)(OC)C/C(C)=C2/O[C@@]1(C)C=C2C,84.6%,-49.6% (active),61.9%,72%,-47.3% (active),77.9%,36.3%,44.4%,–
CC1(C)N=C(N)N=C(N)N1c1cccc(C#N)c1,67.9%,22.3%,29.4%,35.8%,66.8%,–,–,65.6%,64.6%
CCOC(=O)C1=CSC2=NC3=C(CCC/C3=C\c3cc(OC)c(OC)c(OC)c3)C(c3cc(OC)c(OC)c(OC)c3)N12 (centres undefined),67.5%,23.3%,65.1%,91.3%,52.7%,74.5%,84.8%,95.4%,–
COc1cc(C(=O)N2CCN(c3cc4c(cc3F)c(=O)c(C(=O)NO)cn4C3CC3)CC2)cc(OC)c1OC,95.1%,105%,99%,93.6%,104%,97%,99.1%,87.4%,–
CN(C)CCCOc1ccc(NC2=C(Cl)C(=O)C(Nc3ccc(OCCCN(C)C)cc3)=C(Cl)C2=O)cc1,-84.1% (active),-65.7% (active),-56.2% (active),-50% (active),-74.3% (active),-98.2% (active),-74.9% (active),-75.2% (active),–
CC(=O)[C@H]1CC[C@]2(C)[C@@H]1CC[C@@H]1[C@@]3(C)CC(CCC#N)(CCC#N)C(=O)C(C)(C)[C@@H]3CC[C@]12C,94.6%,101%,103%,101%,–,99.3%,105%,–,–
CS(=O)(=O)c1nccc(-c2c(-c3cccc(OCc4ccc(F)cc4)c3)nc3sccn23)n1,55.5%,98.8%,104%,79.5%,91.2%,90.1%,–,24.4%,–
Nc1nc(-c2cccnc2)nc2c1sc(=S)n2-c1ccccc1,95.8%,97.2%,76.2%,98.7%,108%,–,–,83.4%,–
O=C1/C=C/[C@@H](O)[C@@H]2C[C@@H](O)C[C@H]2/C=C/CCC[C@H](CCc2ccc(NC(=S)Nc3ccc4c(c3)C(=O)OC43c4ccc(O)cc4Oc4cc(O)ccc43)cc2)O1,17.4%,15.4%,17.3%,–,–,25%,-4.85% (active),-31% (active),–
CC(C)c1cc(N=O)cc(C(C)C)c1O,102%,103%,97%,104%,–,101%,108%,97.7%,–
O=C(N/N=C/c1ccc(Cl)cc1)c1ccc(Cc2n[nH]c(=O)c3cccnc23)cc1,96.1%,109%,103%,101%,104%,97.3%,95.2%,89%,–
COc1ccc([C@H]2[C@H](C(=O)Nc3cccnc3)c3ccccc3C(=O)N2c2ccccc2)cc1,95.9%,91.4%,87.8%,91.2%,63.2%,–,–,82.4%,–
C#CCOc1c(OC)cc(C(=O)/C(C)=C/c2cccc(N=[N+]=[N-])c2)cc1OC,68.9%,16.7%,18.8%,23.7%,-31.8% (active),36%,63.1%,-48.6% (active),–
Cc1c(Cl)cccc1NC(=O)CCCl,95.3%,102%,92.8%,103%,107%,86.9%,103%,91%,–
COc1ccc2nc(-c3ccc(Cl)cc3)cc(-c3nnc(SC/C(=N\O)c4ccccc4)n3-c3ccccc3)c2c1,82.5%,86.9%,63.1%,88.1%,98.7%,109%,95.4%,82.7%,–
CN(C)CCCSc1ccccc1NC1=C(Cl)C(=O)C(Nc2ccccc2SCCCN(C)C)=C(Cl)C1=O,93.5%,103%,101%,42.9%,17.9%,118%,79%,-78.2% (active),–
CCOC(=O)c1cc(C(=O)c2ccc(OC)c(OC)c2)n2ccncc12,–,106%,99.3%,106%,–,106%,94.9%,74%,–
O=C1c2c(c3c4ccccc4n(CCCCCCN4CCOCC4)c3c3[nH]c4ccccc4c23)C(=O)N1O,66.7%,72.2%,81.1%,5.72% (active),36%,–,–,67.3%,–
Nc1nc(Cn2c(-c3nonc3N)nc3ccccc32)nc(N2CCCCC2)n1,94.4%,99.4%,93.1%,92%,94.4%,91.7%,82.3%,71.7%,–
CS(=O)(=O)c1nccc(-c2c(-c3cccc(O)c3)nc3sccn23)n1,95.4%,97.4%,97.5%,77.2%,114%,95.9%,29.8%,-2.17% (active),–
